Screening results: PubChem, National Center for Advancing Translational Sciences (NCATS)
Shown are actives, neighbours in structure and some others; about 7.4% of the full set was active somewhere.
FLuc modulator – inhibits or activates purified firefly luciferase, miR-21 counter-screen. P08659. purified FLuc, Km substrates, luminescence inhibition. Potency, µM (highest dose often 57.5 µM), hits mostly inhibitors. 360,000 compounds, 6.9% hits; further: nearly all actives have a fitted effect of over 55% in size
Target sequence (P08659 whole entry, looked up): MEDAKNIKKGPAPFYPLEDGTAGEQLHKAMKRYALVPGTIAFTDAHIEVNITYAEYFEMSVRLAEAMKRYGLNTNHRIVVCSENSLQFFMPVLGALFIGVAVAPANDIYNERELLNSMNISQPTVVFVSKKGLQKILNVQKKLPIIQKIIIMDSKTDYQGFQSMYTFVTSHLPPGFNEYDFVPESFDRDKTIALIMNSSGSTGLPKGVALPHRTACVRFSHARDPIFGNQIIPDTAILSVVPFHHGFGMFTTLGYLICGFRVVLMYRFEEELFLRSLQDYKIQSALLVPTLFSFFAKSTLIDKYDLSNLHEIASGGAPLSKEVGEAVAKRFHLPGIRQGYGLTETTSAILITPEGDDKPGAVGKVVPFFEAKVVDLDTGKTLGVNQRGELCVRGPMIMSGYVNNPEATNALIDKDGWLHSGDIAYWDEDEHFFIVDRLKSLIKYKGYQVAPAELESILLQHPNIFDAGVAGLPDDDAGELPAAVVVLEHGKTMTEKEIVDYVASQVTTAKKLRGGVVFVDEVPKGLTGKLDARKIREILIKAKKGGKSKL
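Biochemical qHTS of compounds, final roughly 60 µM downward over six points, against 10 nM purified firefly luciferase using Km concentrations of substrates (10 uM D-luciferin, 10 uM ATP) in Tris acetate pH 7.5 buffer; luminescence output.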
NPC1 promoter act – activates the NPC1 promoter; Huh7 NPC1 promoter luciferase reporter, 24 h; Potency, µM (top dose mostly 9.22 µM), usual class: activators; 320,000 compounds, 2.4% hits; AID 485313; further: nearly all actives have a fitted effect of over 60% in size
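Compounds in DMSO were transferred onto Huh7 NPC1-luciferase reporter cells pre-incubated 2 h; after 24 h at 37 °C, Amplite reagent was dispensed and luminescence recorded 10 min later.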
ELG1 genotox – inducers of genotoxicity in HEK293T ELG1-luciferase cells; HEK293T ELG1-luciferase reporter, luminescence, 16 h; Potency, µM (series often up to 46 µM), hits mostly activators; 330,000 compounds, 1.3% hits; AID 504466; further: nearly all actives have a fitted effect of over 60% in size
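HEK293T cells expressing luciferase-tagged ELG1 were treated with compound or DMSO for 16 hr at 37°C. Luciferase activity was then read after 30 min with ONE-Glo at room temperature; rising signal flags genetic stress.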
Rab9 prom act – activates the Rab9 promoter. Huh7 Rab9 promoter-luciferase reporter, luminescence, 24 h. Potency, µM (titrated, usually from 9.22 µM), most hits filed as activators. 320,000 compounds, 2.8% hits. AID 485297; further: nearly all actives have a fitted effect of over 60% in size
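Promoter activation is measured as luciferase luminescence in Huh7 cells stably transfected with a Rab9 promoter–luciferase construct, following 24 h compound exposure at 37 °C and 10 min reagent incubation at ambient temperature.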
SMN2 splice up – SMN2 splice variant enhancement; 210,000 compounds, 2.8% hits; HEK293 SMN2-luciferase splicing reporter, luminescence, 30-36 h; Potency, µM (titrated, usually from 46.1 µM), actives largely listed as activators; AID 1458; further: nearly all actives have a fitted effect of over 55% in size
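HEK293 cells carry an SMN2 […]–luciferase reporter in which exon 7 inclusion puts luciferase in frame. Cells were plated 10-12 h before compound addition, then incubated 30-36 h at 37C. ONE-Glo luminescence was read; sodium butyrate at 4.5 mM final served as control.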
A number is an active result; - = inactive; ? = inconclusive; . = not tested or not shown; [ ] = remark or other dose. The call rests on the fitted dose curve; in most records, active means well fitted curve in the direction sought with a large enough effect; inconclusive means small, poorly fitted or top-dose-only effect, or another doubt; inactive means no such curve, though single readings can be large; an effect the other way counts as inactive or inconclusive.

SMILES	FLuc modulator	NPC1 promoter act	ELG1 genotox	Rab9 prom act	SMN2 splice up
COc1ccccc1CN1CCN(Cc2nc(-c3cccs3)no2)CC1	?	-	-	-	.
O=C(CSc1nnc(Nc2ccccc2)s1)Nc1ccc(S(=O)(=O)N2CCOCC2)cc1	11µM	-	-	-	-
CCCCC1CCC(C(=O)N(CC(C)C)c2c(N)n(Cc3ccccc3)c(=O)[nH]c2=O)CC1 (stereo unspecified)	-	-	-	-	.
O=C(O)c1ccccc1Nc1ccccc1C(=O)O	-	-	-	-	-
O=C(OCC(=O)N1CCC(Cc2ccccc2)CC1)c1cncc(Br)c1	.	.	-	.	.
COc1cccc(C(=O)Nc2ccc(F)c(F)c2F)c1	17µM	?	?	?	?
CC(C)(C)n1ncc2c(=O)n(Cc3ccc([S+](=O)([O-])N4CCOCC4)cc3)cnc21	-	.	.	.	.
O=c1c(Br)c(N2CCCCC2)cnn1-c1ccccc1	15.1µM	3.55µM	?	2µM	.
O=C(O)c1cc(-c2cc(C(=O)O)c3ccccc3n2)nc2ccccc12	?	-	-	-	.
COc1ccc(/C=C/C(=O)c2ccccc2O)cc1CN1CCOCC1	-	-	-	-	-
O=C(O)c1cc2c(ccc3ccccc32)o1	17µM	-	-	-	.
C=CCOC(=O)C(=O)/C=C/c1csc2ccccc12	27µM	-	?	-	.
Cc1nc2cc(NC(=O)c3ccco3)ccc2n1C	8.5µM	0.5µM	2.3µM	0.32µM	.
Cc1cc(C(=O)Cn2nnc3ccccc3c2=O)c(C)n1-c1ccccc1F	0.34µM	0.45µM	?	0.4µM	11µM
C(=C\c1ccc(/C=C/c2ccccc2)nn1)/c1ccccc1	?	-	-	-	.
COCCCn1c(O)c(/C=C2\N=C(C#N)C(=Nc3ccc(C)cc3)O2)sc1=S	6.75µM	-	-	-	.
CCc1ccc(NC(=O)c2ccc3c(O)c(S(=O)(=O)c4ccc(Cl)cc4)c(=O)[nH]c3c2)cc1	7.6µM	.	.	.	.
COc1ccc(Nc2cc(C)nc(N3CCOCC3)n2)cc1	?	-	-	-	-
CN(CCC1CCCCO1)C(=O)c1cc(COc2ccc(F)cc2F)on1 (stereo unspecified)	-	-	-	-	.
c1ccc(-c2nnc3sc(-c4ccncc4)nn23)cc1	-	-	-	-	4.5µM
O=C(C[n+]1ccccc1)Nc1c(Cl)cc(Cl)cc1Cl	?	-	-	?	.
N#Cc1ccc(/C=N/NC(=O)c2cc(-c3cccs3)nc3ccccc23)cc1	6.75µM	-	-	-	-
O=C(NNC(=O)c1ccc2c(=O)n3c(nc2c1)CCC3)c1ccc(Cl)cc1	-	-	-	-	.
S=C(NCCc1ccccc1)N/N=C/C1CCCCC1	?	-	-	-	-
O=C(COC(=O)Cc1ccc(-c2ccccc2)cc1)NCc1ccccc1	?	-	-	-	-
SMILES	FLuc modulator	NPC1 promoter act	ELG1 genotox	Rab9 prom act	SMN2 splice up
O=C(N/N=C/C1CC2CCC1C2)C1CC1 (stereo unspecified)	-	-	-	-	.
CN(C(=O)c1ccncc1)c1nnc(-c2cccnc2)s1	-	-	?	-	.
COc1ccccc1/C=C/C=N/Nc1cccc(C(=O)O)c1	0.54µM	0.11µM	0.65µM	0.13µM	.
COc1ccc2cc(-c3ccsc3)ncc2c1	1.9µM	?	?	-	.
O=C(NCCC1=CCCCC1)c1cc2ccccc2oc1=O	4.78µM	-	?	-	.
O=C1CC(c2ccccc2)CC(O)=C1C=Nc1ccccc1 (stereo unspecified)	16.9µM	-	-	-	-
Cc1ccc(-c2cc(C(=O)NN3CCOCC3)c3cc(Br)ccc3n2)o1	?	-	-	-	-
COc1ccccc1/C=C/C(=O)NC(=S)Nc1ccccn1	10.7µM	?	23.1µM	-	.
COc1ccccc1CN(C)C(=O)c1ccc(S(=O)(=O)Nc2c(C)n(C)n(-c3ccccc3)c2=O)cc1	.	.	-	.	.
COC(=O)C1=C(C)NC(=O)/C1=C\c1cc(C)n(-c2cccc(C)c2)c1C	27µM	-	-	-	-
CCOc1ccc(/C=C(\C#N)c2nc(-c3cc4ccccc4oc3=O)cs2)c(OCC)c1	-	.	.	.	-
Cc1cnc(NC(=O)c2cc3c(s2)CCCC3)s1	0.27µM	?	?	0.71µM	?
CN(C)S(=O)(=O)c1ccc(-c2csc(N/N=C/c3ccco3)n2)cc1	-	-	-	-	.
CC1(C)O[C@@H]2[C@H](O1)[C@@H](CO)O[C@H]2n1ccc(=O)[nH]c1=O	-	-	-	-	.
COc1ccc(/C=C/C(=O)N2CCN(c3ccccn3)CC2)c2ccccc12	?	-	-	-	-
CSc1nsc(SCC(=O)Nc2ccc3c(c2)OCCO3)n1	21.3µM	-	10µM	-	22.4µM
Cc1cccc(-c2cc(C(=O)N3CCCc4ccccc43)c3ccccc3n2)c1	12µM	-	-	-	.
COC(=O)Nc1ccc2c(c1)N(C(=O)CCCl)c1ccccc1S2	-	-	-	-	.
Cc1nccc(-c2sc(-c3cccs3)nc2C)n1	15µM	-	?	?	.
CCCCCSc1nnc(-c2ccc(Br)cc2)o1	12µM	.	.	.	-
CCOC(=O)c1ccc(NC(=O)N(CC)CC)cc1	19µM	?	16µM	2.5µM	11µM
O=C(CSc1nnc(-c2ccccc2Cl)o1)N1CCCc2ccccc21	23.9µM	.	.	.	-
Cc1cccc(NC(=O)CSc2nc3ccc(NC(=O)COc4ccc(Cl)cc4)cc3s2)c1	-	.	.	.	.
COCCCNC(=O)CC(=O)N/N=C\c1ccc(SC)cc1	-	-	-	-	.
O=C(Nc1ccccc1C(=O)Nc1ccccc1C(=O)O)c1ccccc1	15µM	-	-	-	.
SMILES	FLuc modulator	NPC1 promoter act	ELG1 genotox	Rab9 prom act	SMN2 splice up
COc1ccccc1Nc1ccc(Nc2ccccc2OC)nn1	9.5µM	?	?	?	.
Cc1ccc(OCC(=O)NNC(=O)c2ccco2)c(C)c1	12µM	-	-	-	.
CCc1cc(C(=O)Nc2sc(C)c(CC)c2C#N)no1	15µM	.	.	.	-
CNC(=S)NNC(=O)c1noc(C)c1C(=O)N1CCN(C(c2ccccc2)c2ccccc2)CC1	-	-	-	-	-
CCOC(=O)c1ccc(-c2ccc(/C=N/NC(=O)CN(c3ccccc3Br)S(C)(=O)=O)o2)cc1	-	?	-	?	11µM
Cc1nn(CCC(=O)N2CCN(S(=O)(=O)c3ccccc3)CC2)c(C)c1C	-	-	-	-	.
CCCCOc1ccc(C(=O)Nc2ccncc2)cc1	?	-	13µM	-	-
O=C(NC1CCCCCC1)c1cc2ccccc2oc1=O	2.69µM	3.16µM	-	-	.
COc1cc(/C=N/n2cnnc2)ccc1OCc1ccc(C)cc1	?	-	23µM	-	-
